Where a name gives a salt, the structure may show the parent alone.
How the values were obtained:
Conditions in all cases: 20 µM
[1] = tested on: Salmonella enterica typhimurium; experiment: growth AUC normalised to DMSO control (fraction of control); higher = less growth inhibition, active = hit call of the paper
Summary of the method: (§1)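 After two anaerobic passages, pathogens were added at a starting OD578 of 0.01 to pre-reduced mGAM plates holding compound at 20 μM with 1% DMSO; hemin and NAD were supplemented for Haemophilus parainfluenzae. Sealed with breathable membranes, plates were read at OD578 hourly for 24 h, in three biological replicates. The trapezoidal rule, applied up to the exponential-to-stationary transition, gave the growth-curve AUC, which was normalised to DMSO controls on the same plate.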

[2] = tested on: Shigella flexneri; experiment: as above
Summary of the method: as §1

[3] = tested on: Vibrio cholerae; experiment: as above
Summary of the method: as §1

[4] = tested on: Yersinia pseudotuberculosis; experiment: as above
Summary of the method: as §1

[5] = tested on: P. vulgatus RND KO; experiment: growth AUC normalised to DMSO control (median) (fraction of control); higher = less growth inhibition, active = hit call of the paper
Summary of the method: (§2)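 For normalised area under the curve, growth curves were truncated at entry into stationary phase, integrated by the trapezoidal rule and divided against vehicle wells on the same plate. The curves came from strains passaged twice overnight without oxygen and then grown in mGAM in 96-well plates at a starting OD578 of 0.01. Each well held an approved-drug library compound at 20 μM with 1% DMSO, and OD578 was read hourly for 24 h in an anaerobic incubator. Values are medians of three biological replicates.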

[6] = tested on: P. vulgatus WT; experiment: as above
Summary of the method: as §2

[7] = tested on: S. enterica typhimurium WT; experiment: as above
Summary of the method: as §2

[8] = tested on: S. enterica typhimurium tolC KO; experiment: as above
Summary of the method: as §2

Measured: growth AUC normalised to DMSO control
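For growth AUC normalised to DMSO control (median) in this document: active when median AUC fell below 0.1.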

CCN(CC)CCc1nc(-c2ccccc2)no1 [Oxolamine citrate salt]
inactive: [1] 0.99 | [2] 1.01 | [3] 1.04 | [4] 1.03 | [5] 0.97 | [6] 0.98 | [7] 1.01 | [8] 1.01

CCCSc1ccc2[nH]c(NC(=O)OC)nc2c1 [Albendazole]
inactive: [1] 1 | [2] 1.03 | [3] 0.99 | [4] 0.993 | [5] 1.03 | [6] 1.07 | [7] 0.999 | [8] 1

COc1ccccc1O [Guaiacol]
inactive: [1] 0.991 | [2] 0.976 | [3] 0.992 | [4] 0.999 | [5] 0.99 | [6] 1 | [7] 0.997 | [8] 1

Cc1c(NC(C)C)c(=O)n(-c2ccccc2)n1C [Isopyrin hydrochloride]
inactive: [1] 1.02 | [2] 1.01 | [3] 1.02 | [4] 0.982 | [5] 1.02 | [6] 1.06 | [7] 1 | [8] 1.01

CN1CCCC(n2nc(Cc3ccc(Cl)cc3)c3ccccc3c2=O)CC1 (stereo not given) [Azelastine hydrochloride]
inactive: [1] 1.01 | [2] 0.989 | [3] 0.932 | [4] 0.969 | [5] 1.01 | [6] 1 | [7] 1 | [8] 0.935

COc1cccc(N(C)C(=S)Oc2ccc3c(c2)CCCC3)n1 [Liranaftate]
inactive: [1] 1.02 | [2] 1.03 | [3] 1.01 | [4] 1.01 | [5] 1.03 | [6] 1.07 | [7] 0.996 | [8] 0.909

C[C@]12CC[C@H]3[C@@H](CCC4=CC(=O)CC[C@@]43C)[C@@H]1CC[C@@H]2C(=O)CO [Deoxycorticosterone]
inactive: [1] 1 | [2] 1.03 | [3] 1.03 | [4] 1.03 | [5] 1.07 | [6] 1.07 | [7] 1 | [8] 0.933

CC[C@@H](CO)NCCN[C@@H](CC)CO [Ethambutol dihydrochloride]
inactive: [1] 0.943 | [2] 0.976 | [3] 1 | [4] 1.01 | [5] 1.01 | [6] 0.998 | [7] 1 | [8] 0.989

Cc1cc2c(s1)Nc1ccccc1N=C2N1CCN(C)CC1 [Olanzapine]
inactive: [1] 0.997 | [2] 0.996 | [3] 0.997 | [4] 1.01 | [5] 1.03 | [6] 1.03 | [7] 1.02 | [8] 0.994

CN(C)c1ccc(O)c2c1C[C@H]1C[C@H]3[C@H](N(C)C)C(=O)C(C(N)=O)=C(O)[C@@]3(O)C(=O)C1=C2O [Minocycline hydrochloride]
active: [1] 0.00774 | [2] 0.0229 | [3] 0.0305 | [4] 0.0367 | [5] 0.0156 | [6] 0.0185 | [7] 0.0116 | [8] 0.00184

CCOC(=O)NNc1nncc2ccccc12 [Todralazine hydrochloride]
inactive: [1] 1.01 | [2] 1.01 | [3] 0.99 | [4] 1.01 | [5] 1.01 | [6] 0.999 | [7] 1.01 | [8] 1.02

CN(Cc1cc(Br)cc(Br)c1N)C1CCCCC1 [Bromhexine hydrochloride]
inactive: [1] 0.998 | [2] 1.01 | [4] 1.02 | [5] 0.999 | [6] 0.977 | [7] 1 | [8] 0.948
active: [3] 0.714

C[C@H](CCC(=O)O)[C@H]1CC[C@H]2[C@@H]3C(=O)C[C@@H]4CC(=O)CC[C@]4(C)[C@H]3CC(=O)[C@]12C [Dehydrocholic acid]
inactive: [1] 0.98 | [2] 0.968 | [3] 0.983 | [4] 0.957 | [5] 1.01 | [6] 0.983 | [7] 0.999 | [8] 0.66

NS(=O)(=O)c1cc2c(cc1C(F)(F)F)NCNS2(=O)=O [Hydroflumethiazide]
inactive: [1] 1.01 | [2] 1.01 | [3] 0.998 | [4] 0.998 | [5] 1.02 | [6] 0.986 | [7] 1.01 | [8] 1.01

OC(CCN1CCCCC1)(c1ccccc1)C1CCCCC1 (stereo not given) [Trihexyphenidyl-D,L hydrochloride]
inactive: [1] 1 | [2] 0.996 | [3] 0.961 | [4] 1.02 | [5] 1.02 | [6] 1.04 | [7] 1.01 | [8] 0.986

C[C@@H]1C[C@H]2[C@@H]3C[C@H](F)C4=CC(=O)C=C[C@]4(C)[C@@]3(F)[C@@H](O)C[C@]2(C)[C@@]1(O)C(=O)CO [Flumethasone]
inactive: [1] 0.995 | [2] 0.994 | [3] 0.997 | [4] 0.993 | [5] 1.01 | [6] 1.02 | [7] 0.997 | [8] 1.01

CS(=O)(=O)c1ccc([C@@H](O)[C@@H](CO)NC(=O)C(Cl)Cl)cc1 [Thiamphenicol]
inactive: [7] 0.509 | [8] 0.281
active: [1] 0.408 | [2] 0.0249 | [3] 0.037 | [4] 0.866 | [5] 0.0183 | [6] 0.0102

CN(C)CCn1nnnc1SCC1=C(C(=O)O)N2C(=O)[C@@H](NC(=O)Cc3csc(N)n3)[C@H]2SC1 [Cefotiam hydrochloride]
active: [1] 0.0032 | [2] 0.0159 | [3] 0.0593 | [4] 0.03 | [5] 0.0136 | [6] 0.00849 | [7] 0.00304 | [8] 0.00289

Cc1cccc(Nc2ccccc2C(=O)O)c1C [Mefenamic acid]
inactive: [1] 1 | [2] 1.01 | [3] 0.926 | [4] 1 | [5] 0.958 | [6] 0.979 | [7] 0.985 | [8] 1.01

NNC(=O)c1ccncc1 [Isoniazid]
inactive: [1] 1.02 | [2] 1.04 | [3] 1.05 | [4] 0.942 | [5] 1.04 | [6] 1.07 | [7] 1.01 | [8] 0.989

CCCCc1oc2ccccc2c1C(=O)c1cc(I)c(OCCN(CC)CC)c(I)c1 [Amiodarone hydrochloride]
inactive: [1] 0.999 | [2] 1.04 | [3] 1 | [4] 1.02 | [5] 1.02 | [6] 1.06 | [7] 1.04 | [8] 1.02

COC(=O)C1=C(C)NC(C)=C(C(=O)OC(C)C)C1c1cccc2nonc12 (stereo not given) [Isradipine]
inactive: [1] 1.01 | [2] 1.02 | [3] 1.02 | [4] 1 | [5] 1.02 | [6] 1.05 | [7] 1.02 | [8] 0.979

CC(=O)OC(C)C[N+](C)(C)C (stereo not given) [Methacholine chloride]
inactive: [1] 0.992 | [2] 0.939 | [3] 0.99 | [4] 0.983 | [5] 0.991 | [6] 1 | [7] 0.991 | [8] 1

COc1ccc2cc([C@H](C)C(=O)O)ccc2c1 [(S)-Naproxen]
inactive: [1] 0.992 | [2] 1.01 | [3] 0.96 | [4] 0.964 | [5] 1.01 | [6] 1.04 | [7] 0.994 | [8] 0.998

CC(C)NCC(O)COc1ccc(COCCOC(C)C)cc1 (stereo not given) [Bisoprolol hemifumarate]
inactive: [1] 1.03 | [2] 1.03 | [3] 1.05 | [4] 1.02 | [5] 1.02 | [6] 1.08 | [7] 1.01 | [8] 1.01

CC1CS(=O)(=O)CCN1/N=C/c1ccc([N+](=O)[O-])o1 (stereo not given) [Nifurtimox]
active: [3] 0.00876 | [5] 0.0205 | [6] 0.00686
inactive: [1] 0.981 | [2] 0.947 | [4] 0.99 | [7] 0.995 | [8] 0.962

CC(C)n1c(/C=C/C(O)CC(O)CC(=O)O)c(-c2ccc(F)cc2)c2ccccc21 (stereo not given) [Fluvastatin sodium salt]
inactive: [1] 0.985 | [2] 0.995 | [3] 0.997 | [4] 0.996 | [5] 1 | [6] 1 | [7] 1 | [8] 0.931

O=C1c2ccccc2C(=O)C1c1ccccc1 [Phenindione]
inactive: [1] 0.982 | [2] 0.956 | [3] 0.983 | [4] 0.983 | [5] 0.997 | [6] 0.989 | [7] 0.998 | [8] 0.977

CCN(CC)C(=O)c1ccc(O)c(OC)c1 [Ethamivan]
inactive: [1] 0.981 | [2] 1.03 | [3] 1.03 | [4] 1 | [5] 1.04 | [6] 1.06 | [7] 1.01 | [8] 1.01

CC(C)(C(=O)c1cccnc1)c1cccnc1 [Metyrapone]
inactive: [1] 0.996 | [2] 0.992 | [3] 0.965 | [4] 0.989 | [5] 0.996 | [6] 0.981 | [7] 1 | [8] 0.996

From the supplement of paper PMC12350171
